# Test results taken from PubChem BioAssay (EPA / NIEHS).
# Inconclusive results are not listed. Calls of active or inactive are those of the source. Rule for the calls, unless noted: active = hit-call score of the fitted dose curve at least 0.9, where 1 is the maximum; inactive = score below 0.9.
# Tests used:
# [1] = target: Transcription factor Sp1 (Homo sapiens) (UniProt P08047); assay: ATG_Sp1_CIS: Attagene CIS-FACTORIAL HepG2 Assay for human Specificity Protein 1 (Sp1) (AID 2282961); settings: HepG2 Sp1 cis-reporter transcription, actives raise or lower the signal
# Sequence of Transcription factor Sp1 (Homo sapiens) (P08047 whole entry, looked up): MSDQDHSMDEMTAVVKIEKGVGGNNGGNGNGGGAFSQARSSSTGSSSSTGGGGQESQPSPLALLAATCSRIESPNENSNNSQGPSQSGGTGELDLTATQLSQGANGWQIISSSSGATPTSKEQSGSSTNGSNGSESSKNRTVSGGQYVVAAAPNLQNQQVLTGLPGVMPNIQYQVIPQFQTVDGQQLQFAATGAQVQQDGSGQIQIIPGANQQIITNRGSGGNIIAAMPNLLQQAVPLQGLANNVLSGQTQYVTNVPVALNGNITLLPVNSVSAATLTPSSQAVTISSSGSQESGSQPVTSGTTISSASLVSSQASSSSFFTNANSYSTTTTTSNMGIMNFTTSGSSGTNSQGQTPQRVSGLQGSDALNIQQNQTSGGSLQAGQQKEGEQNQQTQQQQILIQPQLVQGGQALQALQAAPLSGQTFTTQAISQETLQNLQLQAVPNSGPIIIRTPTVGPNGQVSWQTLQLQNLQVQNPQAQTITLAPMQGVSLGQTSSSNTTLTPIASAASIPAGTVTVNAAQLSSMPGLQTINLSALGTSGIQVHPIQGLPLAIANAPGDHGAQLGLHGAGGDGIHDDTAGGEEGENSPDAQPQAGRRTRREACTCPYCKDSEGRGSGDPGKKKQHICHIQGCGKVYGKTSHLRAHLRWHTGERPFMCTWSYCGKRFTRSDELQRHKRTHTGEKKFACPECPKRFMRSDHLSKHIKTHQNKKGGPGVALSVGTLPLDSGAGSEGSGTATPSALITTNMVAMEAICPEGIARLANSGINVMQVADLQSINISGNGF
# Method in brief: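 After transient transfection of HepG2 cells with cis-promoter reporter units and 24 h chemical treatment, reporter transcripts were quantified by RT-PCR and capillary electrophoresis fluorescence. Gain- and loss-of-signal fitted against DMSO.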
# [2] = ATG_SREBP_CIS: Attagene CIS-FACTORIAL HepG2 Assay for human Sterol Regulatory Element Binding (SREBP) (AID 2282962); settings: HepG2 Attagene cis-factorial SREBP reporter, mRNA; actives raise or lower the signal
# Method in brief: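 mRNA induction of transfected cis-promoter reporters in HepG2 cells, 24 h post-dose. Detection: RT-PCR with 6-FAM-labelled products, HpaI digest, capillary electrophoresis. DMSO served as negative control and baseline.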
# [3] = target: Signal transducer and activator of transcription 3 (Homo sapiens) (UniProt P40763); assay: ATG_STAT3_CIS: Attagene CIS-FACTORIAL HepG2 Assay for human Signal Transducer and Activator of Transcription 3 (STAT3) (AID 2282963); settings: HepG2, Attagene cis-factorial STAT3 reporter transcription; actives raise or lower the signal
# Sequence of Signal transducer and activator of transcription 3 (Homo sapiens) (P40763 whole entry, looked up): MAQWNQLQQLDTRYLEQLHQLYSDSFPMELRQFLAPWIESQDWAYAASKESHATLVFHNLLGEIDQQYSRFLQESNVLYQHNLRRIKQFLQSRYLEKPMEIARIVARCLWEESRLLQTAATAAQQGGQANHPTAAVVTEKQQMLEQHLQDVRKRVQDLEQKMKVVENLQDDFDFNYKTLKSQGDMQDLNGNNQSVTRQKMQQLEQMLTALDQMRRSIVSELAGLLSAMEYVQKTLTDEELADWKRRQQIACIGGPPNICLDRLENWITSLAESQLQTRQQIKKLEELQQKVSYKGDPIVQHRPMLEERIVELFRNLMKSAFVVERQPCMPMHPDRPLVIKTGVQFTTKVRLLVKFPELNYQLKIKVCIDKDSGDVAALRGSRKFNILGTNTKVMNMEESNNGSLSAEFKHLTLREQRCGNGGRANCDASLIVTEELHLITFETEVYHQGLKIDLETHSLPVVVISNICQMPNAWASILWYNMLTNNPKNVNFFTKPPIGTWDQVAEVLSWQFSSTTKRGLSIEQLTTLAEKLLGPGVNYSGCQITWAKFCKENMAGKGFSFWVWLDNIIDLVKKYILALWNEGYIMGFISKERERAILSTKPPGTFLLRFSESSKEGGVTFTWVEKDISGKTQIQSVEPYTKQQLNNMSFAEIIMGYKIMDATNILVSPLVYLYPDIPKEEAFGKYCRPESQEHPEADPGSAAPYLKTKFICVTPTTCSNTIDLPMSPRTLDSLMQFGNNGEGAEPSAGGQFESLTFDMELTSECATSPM
# Method in brief: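 Endogenous STAT3-responsive cis-element activity was read in transiently transfected HepG2 cells after 24 h treatment. Reporter transcripts were quantified via RT-PCR and capillary electrophoresis, with DMSO as negative control and bidirectional curve fitting.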
# [4] = ATG_TA_CIS: Attagene CIS-FACTORIAL HepG2 Assay for human TA Basal Promoter (AID 2282964); settings: HepG2 Attagene CIS-factorial TA basal promoter reporter; actives raise or lower the signal
# Method in brief: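 Transient MRTU transfection of HepG2 preceded 24 h compound exposure. Reporter mRNA levels were then read by RT-PCR with capillary electrophoresis, and this background-control endpoint was fitted bidirectionally to DMSO.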
# [5] = ATG_TCF_b_cat_CIS: Attagene CIS-FACTORIAL HepG2 Assay for human T-Cell-Factor with beta-catenin (TCF/b-cat) (AID 2282965); settings: HepG2 TCF/beta-catenin cis-reporter transcription, actives raise or lower the signal
# Method in brief: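 Endogenous transcription factor activity is captured through cis-promoter reporter constructs transiently introduced into human HepG2 liver cells. Induced reporter mRNA is measured after 24 h and fitted bidirectionally relative to DMSO.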
# [6] = ATG_TGFb_CIS: Attagene CIS-FACTORIAL HepG2 Assay for human Transforming Growth Factor (TGF) (AID 2282967); settings: HepG2 Attagene CIS TGFb reporter, mRNA transcription; actives raise or lower the signal
# Method in brief: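 After a 24-hour incubation with compound, transfected HepG2 cells were lysed for RNA; reporter cDNA was amplified, fluorescently end-labeled and separated by CE. DMSO served as baseline for bidirectional fits.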
# [7] = target: Estrogen receptor (Homo sapiens) (UniProt P03372); assay: ATG_ERa_TRANS: Attagene TRANS-FACTORIAL HepG2 Assay for human Estrogen Receptor alpha (ERa) (AID 2282970; active = hit-call score of the fitted dose curve at least 0.9, where 1 is the maximum); settings: HepG2 Attagene TRANS ERa GAL4 reporter, mRNA
# Sequence of Estrogen receptor (Homo sapiens) (P03372 whole entry, looked up, the tested form may be a part): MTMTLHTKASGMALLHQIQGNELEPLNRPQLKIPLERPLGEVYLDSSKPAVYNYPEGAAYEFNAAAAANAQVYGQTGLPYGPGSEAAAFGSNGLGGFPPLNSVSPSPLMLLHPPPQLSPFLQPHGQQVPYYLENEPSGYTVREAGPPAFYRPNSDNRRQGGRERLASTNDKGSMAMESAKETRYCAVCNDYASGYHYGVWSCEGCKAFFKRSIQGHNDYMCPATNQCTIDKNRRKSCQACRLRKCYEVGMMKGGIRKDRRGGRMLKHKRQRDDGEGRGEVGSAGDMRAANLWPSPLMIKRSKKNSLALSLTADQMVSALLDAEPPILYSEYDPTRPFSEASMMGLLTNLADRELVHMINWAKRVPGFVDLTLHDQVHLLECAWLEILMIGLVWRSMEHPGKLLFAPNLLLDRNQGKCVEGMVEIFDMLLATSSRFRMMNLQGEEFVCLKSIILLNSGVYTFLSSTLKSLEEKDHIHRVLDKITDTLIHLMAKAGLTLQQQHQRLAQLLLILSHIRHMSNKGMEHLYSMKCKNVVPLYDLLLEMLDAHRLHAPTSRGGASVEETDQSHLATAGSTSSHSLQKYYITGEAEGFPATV
# Method in brief: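 Multiplexed cell-based reporter format in HepG2: chimeric ERa-Gal4 protein drives GAL4-UAS reporter transcription. Fluorescent reporter mRNA quantified by capillary electrophoresis 24 hours after dosing; endpoint fitted as signal gain against DMSO.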
# [8] = ATG_TAL_CIS: Attagene CIS-FACTORIAL HepG2 Assay for human TAL Basal Promoter (AID 2282966); settings: HepG2 Attagene cis-factorial TAL promoter reporter; actives raise or lower the signal;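 note: background control endpoint measuring basal TAL promoter reporter mRNA not a specific factor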
# Method in brief: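 Steps: transfect HepG2 with multiple reporter transcription units; dose 24 h; isolate RNA, reverse-transcribe, PCR-amplify, label with 6-FAM, digest with HpaI; resolve by capillary electrophoresis. Bidirectional fitting against DMSO baseline.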
# [9] = ATG_VDRE_CIS: Attagene CIS-FACTORIAL HepG2 Assay for human Vitamin D Receptor Element (VDRE) (AID 2282968); settings: HepG2 VDRE cis-reporter transcription, actives raise or lower the signal
# Method in brief: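 Reporter mRNA induction, quantified by capillary electrophoresis of fluorescently labelled RT-PCR products, was read 24 h after dosing HepG2 cells carrying transiently transfected cis-regulated reporter units; gain or loss relative to DMSO.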
# [10] = target: Nuclear receptor subfamily 1 group I member 3 (Homo sapiens) (UniProt Q14994); assay: ATG_CAR_TRANS: Attagene TRANS-FACTORIAL HepG2 Assay for human Constitutive Androstane Receptor (CAR) (AID 2282969; active = hit-call score of the fitted dose curve at least 0.9, where 1 is the maximum;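 note: activators raise reporter mRNA above DMSO so AC50 marks induction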); settings: HepG2 Attagene TRANS-FACTORIAL CAR reporter
# Sequence of Nuclear receptor subfamily 1 group I member 3 (Homo sapiens) (Q14994 whole entry, looked up, the tested form may be a part): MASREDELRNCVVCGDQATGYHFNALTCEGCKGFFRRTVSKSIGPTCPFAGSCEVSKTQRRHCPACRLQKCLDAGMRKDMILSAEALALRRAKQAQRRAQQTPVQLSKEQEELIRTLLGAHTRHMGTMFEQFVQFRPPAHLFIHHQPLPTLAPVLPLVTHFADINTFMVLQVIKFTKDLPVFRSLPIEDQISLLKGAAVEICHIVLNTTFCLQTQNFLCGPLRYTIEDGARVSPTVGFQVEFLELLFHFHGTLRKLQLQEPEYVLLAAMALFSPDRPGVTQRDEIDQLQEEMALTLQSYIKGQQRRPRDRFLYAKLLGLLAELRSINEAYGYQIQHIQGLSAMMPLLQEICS
# Method in brief: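 Readout is reporter mRNA induction, quantified by fluorescent primer extension and capillary electrophoresis after RT-PCR. Cells were HepG2 transiently carrying chimeric NR-Gal4 constructs with GAL4-UAS reporters, treated for 24 h; activity scored upward from DMSO.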
compound,measurement,setting,value
Fc1ccc(C2(Cn3cncn3)OC2c2ccccc2Cl)cc1 (configuration not stated),outcome,[1],inactive
same,AC50,[2],27.3 µM (active)
same,outcome,[3],inactive
same,outcome,[4],inactive
same,outcome,[5],inactive
same,outcome,[6],inactive
same,outcome,[7],inactive
C=C(C)C#N,outcome,[1],inactive
same,outcome,[2],inactive
same,outcome,[3],inactive
same,outcome,[4],inactive
same,outcome,[8],inactive
same,outcome,[6],inactive
same,outcome,[9],inactive
same,outcome,[7],inactive
CCCCCCCCSC(=O)Oc1cc(Cl)nnc1-c1ccccc1,outcome,[1],inactive
same,outcome,[2],inactive
same,outcome,[3],inactive
same,AC50,[4],124 µM (active)
same,AC50,[8],71.3 µM (active)
same,AC50,[6],152 µM (active)
same,outcome,[7],inactive
CCCCCCCCC(=O)NCc1ccc(O)c(OC)c1,outcome,[1],inactive
same,outcome,[2],inactive
same,outcome,[3],inactive
same,outcome,[4],inactive
same,outcome,[8],inactive
same,outcome,[6],inactive
same,outcome,[7],inactive
COc1ccc(C=O)cc1OC,outcome,[1],inactive
same,outcome,[2],inactive
same,outcome,[3],inactive
same,outcome,[4],inactive
same,outcome,[8],inactive
same,outcome,[6],inactive
same,AC50,[7],58.6 µM (active)
CCc1ccccc1C,outcome,[1],inactive
same,outcome,[2],inactive
same,outcome,[3],inactive
same,outcome,[4],inactive
same,outcome,[8],inactive
same,outcome,[9],inactive
CC1(C)CCC(Cc2ccc(Cl)cc2)C1(O)Cn1cncn1 (configuration not stated),outcome,[1],inactive
same,AC50,[2],9.3 µM (active)
same,outcome,[3],inactive
same,outcome,[4],inactive
same,outcome,[6],inactive
same,AC50,[7],5.3 µM (active)
CC(=O)[O][Hg][c]1ccccc1,AC50,[1],2.87 µM (active)
same,outcome,[2],inactive
same,outcome,[3],inactive
same,outcome,[4],inactive
same,outcome,[8],inactive
same,AC50,[9],3.71 µM (active)
CCc1ccccc1N,outcome,[1],inactive
same,outcome,[2],inactive
same,outcome,[4],inactive
same,outcome,[5],inactive
same,outcome,[6],inactive
same,outcome,[9],inactive
same,outcome,[10],inactive
same,outcome,[7],inactive
C[C@@H]1C[C@@H]([C@H](O)CC2CC(=O)NC(=O)C2)C(=O)[C@@H](C)C1,outcome,[1],inactive
same,outcome,[2],inactive
same,outcome,[4],inactive
same,AC50,[5],8.48 µM (active) [middle of 4 runs]
CCOP(=S)(OCC)Oc1nc(Cl)c(Cl)cc1Cl,AC50,[1],65.3 µM (active)
same,AC50,[2],68.1 µM (active)
same,outcome,[4],inactive
same,AC50,[9],5.83 µM (active)
same,outcome,[10],inactive
same,AC50,[7],26.9 µM (active)
O=C(O)C(Cl)(Cl)Cl,outcome,[1],inactive
same,outcome,[2],inactive
same,outcome,[4],inactive
same,outcome,[5],inactive
same,outcome,[9],inactive
